Reference: the supplement of paper PMC6411743
± gives the standard deviation of the averaged measurements. Targets with the largest changes are over-represented here; the source holds about 6,500 in all.

Compound: Nc1ncnc2c1ncn2[C@@H]1O[C@H](COP(=O)(O)OP(=O)(O)OP(=O)(O)O)[C@@H](O)[C@H]1O [adenosine triphosphate]
Test: NP40-soluble protein abundance relative to vehicle (solubility fold change) (ratio); higher = more soluble protein in presence of ATP
In short: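 Crude Jurkat lysate, prepared by Dounce homogenisation, was exposed to eight concentrations from 0.1 to 10 mM for 10 min at room temperature and then 3 min at 37 °C. Solubilisation used 0.8% NP40 with benzonase for 60 min at 4 °C, followed by ultracentrifugation and TMT labelling of the supernatant for LC-MS/MS. After vsn normalisation of intensities, each value is the fold change against the detergent-processed vehicle within each replicate, across three independent experiments.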

UniProt O00567, sequence (O00567 whole entry): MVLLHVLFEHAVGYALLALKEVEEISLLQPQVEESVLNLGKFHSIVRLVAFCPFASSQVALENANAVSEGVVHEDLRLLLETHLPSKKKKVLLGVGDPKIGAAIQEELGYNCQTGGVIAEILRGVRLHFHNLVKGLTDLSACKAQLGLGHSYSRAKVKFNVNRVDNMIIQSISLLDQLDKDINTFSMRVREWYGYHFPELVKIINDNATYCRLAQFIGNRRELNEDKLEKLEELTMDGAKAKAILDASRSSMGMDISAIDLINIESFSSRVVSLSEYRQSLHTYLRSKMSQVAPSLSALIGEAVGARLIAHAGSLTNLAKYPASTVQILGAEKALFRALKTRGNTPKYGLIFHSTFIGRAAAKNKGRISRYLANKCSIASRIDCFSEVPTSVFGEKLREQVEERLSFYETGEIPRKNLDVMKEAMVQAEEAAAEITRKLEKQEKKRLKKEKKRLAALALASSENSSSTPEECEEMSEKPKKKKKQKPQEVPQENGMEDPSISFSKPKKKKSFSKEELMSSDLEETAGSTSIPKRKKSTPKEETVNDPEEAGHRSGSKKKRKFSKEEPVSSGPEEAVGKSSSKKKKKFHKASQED
UniProt O00750, sequence (O00750 whole entry, one chain of several): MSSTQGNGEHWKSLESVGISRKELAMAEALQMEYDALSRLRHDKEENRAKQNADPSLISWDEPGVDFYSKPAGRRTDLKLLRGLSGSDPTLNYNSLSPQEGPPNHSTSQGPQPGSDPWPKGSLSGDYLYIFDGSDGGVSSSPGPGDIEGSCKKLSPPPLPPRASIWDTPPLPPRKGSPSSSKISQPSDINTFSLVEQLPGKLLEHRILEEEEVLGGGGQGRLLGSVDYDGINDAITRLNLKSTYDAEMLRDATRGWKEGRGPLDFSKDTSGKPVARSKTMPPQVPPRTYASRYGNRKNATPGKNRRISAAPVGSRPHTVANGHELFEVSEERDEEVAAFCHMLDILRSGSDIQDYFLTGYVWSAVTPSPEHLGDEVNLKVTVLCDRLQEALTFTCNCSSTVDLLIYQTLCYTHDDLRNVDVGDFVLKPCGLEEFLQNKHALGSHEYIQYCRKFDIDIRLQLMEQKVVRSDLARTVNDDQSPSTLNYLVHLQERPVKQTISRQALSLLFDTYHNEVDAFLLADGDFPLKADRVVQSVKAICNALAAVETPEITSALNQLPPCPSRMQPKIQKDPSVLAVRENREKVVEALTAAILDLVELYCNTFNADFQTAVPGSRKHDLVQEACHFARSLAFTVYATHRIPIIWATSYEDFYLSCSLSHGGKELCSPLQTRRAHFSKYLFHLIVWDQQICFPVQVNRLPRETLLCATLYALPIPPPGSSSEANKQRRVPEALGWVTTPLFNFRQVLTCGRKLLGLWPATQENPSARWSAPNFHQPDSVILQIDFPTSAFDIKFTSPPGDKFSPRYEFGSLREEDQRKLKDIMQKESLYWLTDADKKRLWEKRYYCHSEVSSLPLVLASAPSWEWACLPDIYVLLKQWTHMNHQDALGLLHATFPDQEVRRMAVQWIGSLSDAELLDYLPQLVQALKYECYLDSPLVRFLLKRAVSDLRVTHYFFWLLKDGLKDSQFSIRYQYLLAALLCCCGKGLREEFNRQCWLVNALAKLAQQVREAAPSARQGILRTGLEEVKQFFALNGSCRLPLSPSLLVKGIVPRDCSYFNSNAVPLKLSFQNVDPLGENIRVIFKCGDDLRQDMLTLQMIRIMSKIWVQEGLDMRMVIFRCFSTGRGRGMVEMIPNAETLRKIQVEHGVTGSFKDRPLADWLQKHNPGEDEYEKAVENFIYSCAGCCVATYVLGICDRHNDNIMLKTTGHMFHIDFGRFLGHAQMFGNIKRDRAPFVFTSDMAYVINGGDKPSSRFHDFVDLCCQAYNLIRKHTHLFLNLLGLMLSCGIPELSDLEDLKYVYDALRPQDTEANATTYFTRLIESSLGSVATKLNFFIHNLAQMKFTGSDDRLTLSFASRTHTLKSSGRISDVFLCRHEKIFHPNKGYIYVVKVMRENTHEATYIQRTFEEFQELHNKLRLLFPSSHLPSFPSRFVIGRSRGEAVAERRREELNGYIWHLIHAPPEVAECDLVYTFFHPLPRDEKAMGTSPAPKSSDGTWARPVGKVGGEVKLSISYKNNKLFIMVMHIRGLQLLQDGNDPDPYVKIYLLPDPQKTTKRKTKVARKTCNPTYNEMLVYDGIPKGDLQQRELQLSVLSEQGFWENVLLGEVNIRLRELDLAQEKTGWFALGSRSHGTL
UniProt Q9H2U1, sequence (Q9H2U1 whole entry, one chain of several): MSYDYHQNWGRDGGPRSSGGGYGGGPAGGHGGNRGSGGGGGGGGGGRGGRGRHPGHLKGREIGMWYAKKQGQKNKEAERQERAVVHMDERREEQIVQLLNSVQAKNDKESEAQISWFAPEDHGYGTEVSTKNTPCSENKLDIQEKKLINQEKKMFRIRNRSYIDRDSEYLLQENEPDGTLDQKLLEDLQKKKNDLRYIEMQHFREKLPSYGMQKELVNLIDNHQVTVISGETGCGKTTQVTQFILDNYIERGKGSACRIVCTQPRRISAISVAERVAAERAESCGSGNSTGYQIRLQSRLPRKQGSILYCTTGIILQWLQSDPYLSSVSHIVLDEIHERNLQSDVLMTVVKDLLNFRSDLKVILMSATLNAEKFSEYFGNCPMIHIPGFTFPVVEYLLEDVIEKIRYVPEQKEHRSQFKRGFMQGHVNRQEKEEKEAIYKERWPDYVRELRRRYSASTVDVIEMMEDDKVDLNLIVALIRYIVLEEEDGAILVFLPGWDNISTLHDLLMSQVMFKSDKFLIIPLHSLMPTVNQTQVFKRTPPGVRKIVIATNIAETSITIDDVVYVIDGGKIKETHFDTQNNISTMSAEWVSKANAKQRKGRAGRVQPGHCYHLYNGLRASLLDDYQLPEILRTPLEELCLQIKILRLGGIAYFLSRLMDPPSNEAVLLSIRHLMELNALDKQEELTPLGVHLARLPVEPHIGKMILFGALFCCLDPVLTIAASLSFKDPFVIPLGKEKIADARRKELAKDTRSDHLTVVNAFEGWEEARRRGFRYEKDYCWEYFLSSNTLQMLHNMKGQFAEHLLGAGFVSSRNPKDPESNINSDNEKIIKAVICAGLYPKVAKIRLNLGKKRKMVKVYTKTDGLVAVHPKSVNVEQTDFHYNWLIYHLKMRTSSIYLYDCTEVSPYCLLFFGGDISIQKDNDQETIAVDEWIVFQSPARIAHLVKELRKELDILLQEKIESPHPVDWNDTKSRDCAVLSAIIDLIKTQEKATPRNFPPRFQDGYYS
UniProt O43169, sequence (O43169 whole entry, one chain of several): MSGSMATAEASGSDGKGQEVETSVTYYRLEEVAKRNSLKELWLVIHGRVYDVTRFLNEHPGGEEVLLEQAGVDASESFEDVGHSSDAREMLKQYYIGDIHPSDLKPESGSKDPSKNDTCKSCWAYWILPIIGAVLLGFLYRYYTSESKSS
UniProt Q8IVV7, sequence (Q8IVV7 whole entry, one chain of several): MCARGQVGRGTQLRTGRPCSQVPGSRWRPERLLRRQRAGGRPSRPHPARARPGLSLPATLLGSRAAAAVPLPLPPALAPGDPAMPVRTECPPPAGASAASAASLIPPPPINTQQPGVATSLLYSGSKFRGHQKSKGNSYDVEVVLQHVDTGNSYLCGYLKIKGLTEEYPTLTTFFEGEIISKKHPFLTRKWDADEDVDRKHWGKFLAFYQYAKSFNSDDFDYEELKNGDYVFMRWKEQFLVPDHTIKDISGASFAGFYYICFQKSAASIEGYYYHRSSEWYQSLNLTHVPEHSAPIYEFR
UniProt O43513, sequence (O43513 whole entry): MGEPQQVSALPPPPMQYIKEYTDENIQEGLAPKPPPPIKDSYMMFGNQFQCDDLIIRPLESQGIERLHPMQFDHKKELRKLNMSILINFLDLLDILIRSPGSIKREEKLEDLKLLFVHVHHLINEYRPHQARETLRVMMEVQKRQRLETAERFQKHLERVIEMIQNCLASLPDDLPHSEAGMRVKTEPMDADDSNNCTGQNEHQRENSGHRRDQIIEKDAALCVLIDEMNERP
UniProt P56556, sequence (P56556 whole entry, one chain of several): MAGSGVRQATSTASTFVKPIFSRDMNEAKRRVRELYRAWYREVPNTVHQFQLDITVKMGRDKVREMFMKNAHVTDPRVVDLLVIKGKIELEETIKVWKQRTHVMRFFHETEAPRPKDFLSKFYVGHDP
UniProt Q6ZRP7, sequence (Q6ZRP7 whole entry, one chain of several): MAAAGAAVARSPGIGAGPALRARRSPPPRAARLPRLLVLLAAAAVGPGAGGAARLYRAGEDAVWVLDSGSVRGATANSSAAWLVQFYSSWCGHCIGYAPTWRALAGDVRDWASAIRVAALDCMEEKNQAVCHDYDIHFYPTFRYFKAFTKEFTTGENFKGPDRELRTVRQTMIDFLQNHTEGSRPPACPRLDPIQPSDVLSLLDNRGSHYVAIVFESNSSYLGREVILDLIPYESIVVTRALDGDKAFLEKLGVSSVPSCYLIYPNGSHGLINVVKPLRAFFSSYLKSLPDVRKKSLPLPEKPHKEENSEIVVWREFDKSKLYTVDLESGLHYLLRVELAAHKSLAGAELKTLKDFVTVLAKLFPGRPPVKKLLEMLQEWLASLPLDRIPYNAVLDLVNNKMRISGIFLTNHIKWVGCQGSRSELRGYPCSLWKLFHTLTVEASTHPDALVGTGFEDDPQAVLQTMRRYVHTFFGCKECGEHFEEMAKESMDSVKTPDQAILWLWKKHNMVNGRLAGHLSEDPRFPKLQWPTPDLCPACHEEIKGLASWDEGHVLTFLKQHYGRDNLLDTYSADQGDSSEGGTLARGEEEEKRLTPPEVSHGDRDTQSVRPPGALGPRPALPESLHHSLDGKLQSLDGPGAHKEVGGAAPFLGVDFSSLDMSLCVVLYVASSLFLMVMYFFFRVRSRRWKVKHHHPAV

Target	NP40-soluble protein abundance (concentration: 1mM)	NP40-soluble protein abundance (concentration: 2mM)	NP40-soluble protein abundance (concentration: 4mM)	NP40-soluble protein abundance (concentration: 6mM)	NP40-soluble protein abundance (concentration: 8mM)	NP40-soluble protein abundance (concentration: 10mM)
F5GWN5|O00750 (UniProt O00750)	0.994 ± 0.022	1.03 ± 0.025	1.05 ± 0.013	1.02 ± 0.039	1.03 ± 0.028	1.03 ± 0.051
H3BUX2|J3KNF8|O43169 (UniProt O43169)	0.964 ± 0.19	0.854 ± 0.08	0.877 ± 0.06	0.865 ± 0.077	0.815 ± 0.059	0.781 ± 0.084
UniProt O00567	1.04 ± 0.038	1.1 ± 0.033	1.24 ± 0.02	1.38 ± 0.06	1.68 ± 0.064	2.11 ± 0.2
A0A087X176|Q6ZRP7 (UniProt Q6ZRP7)	0.958 ± 0.057	0.983 ± 0.011	0.961 ± 0.028	0.99 ± 0.029	0.953 ± 0.026	0.96 ± 0.037
MED7 (UniProt O43513)	1.23 ± 0.3	1.17 ± 0.091	1.09 ± 0.056	1.2 ± 0.37	1.23 ± 0.26	1.28 ± 0.34
UniProt O75081|O75081-2|O75081-4	0.943 ± 0.039	0.9218 ± 0.0052	0.907 ± 0.052	0.888 ± 0.14	0.888 ± 0.082	0.97 ± 0.089
H7C5F5|Q9H2U1|Q9H2U1-2 (UniProt Q9H2U1)	0.963 ± 0.068	0.979 ± 0.08	0.987 ± 0.073	1.01 ± 0.1	1.03 ± 0.088	1.02 ± 0.1
DHX15 (UniProt O43143)	1.25 ± 0.079	1.24 ± 0.071	1.24 ± 0.079	1.24 ± 0.1	1.33 ± 0.074	1.29 ± 0.044
F8W060|Q9BZF1 (UniProt Q9BZF1)	0.936 ± 0.018	0.933 ± 0.035	0.939 ± 0.018	0.927 ± 0.046	0.964 ± 0.013	0.959 ± 0.045
E9PJI1|Q92993-3|Q92993-4|Q92993|Q92993-2 (UniProt Q92993)	1.06 ± 0.12	0.959 ± 0.11	1.13 ± 0.17	1.1 ± 0.19	1.06 ± 0.21	1.13 ± 0.1
UniProt A0FGR8-2|H7BXI1|A0FGR8-6	1 ± 0.026	1.02 ± 0.025	1.02 ± 0.015	0.997 ± 0.052	1.02 ± 0.03	1.02 ± 0.047
A0A0C4DGS0|P56556 (UniProt P56556)	0.969 ± 0.066	0.922 ± 0.055	0.901 ± 0.046	0.875 ± 0.066	0.926 ± 0.053	0.909 ± 0.031
J3KPF0 (UniProt Q9Y4D8)	1.08 ± 0.036	1.04 ± 0.068	1.05 ± 0.025	1.01 ± 0.1	1.02 ± 0.08	1 ± 0.044
D6REA1|Q9H173|D6RIU8 (UniProt Q9H173)	0.922 ± 0.083	0.938 ± 0.046	0.92 ± 0.083	0.929 ± 0.11	0.917 ± 0.063	0.8663 ± 0.0052
K7ELH7|K7ENE2|Q8IVV7 (UniProt Q8IVV7)	1.04 ± 0.13	0.979 ± 0.11	1 ± 0.032	0.867 ± 0.075	0.931 ± 0.094	0.92918 ± 9.2e-06
